# Cruzain inh noDet: cruzain (T. cruzi) inhibition without detergent; P25779; purified cruzain, Z-FR-AMC fluorescence, no detergent; Potency, µM, inactives show max response, negative = inhibition, usual class: inhibitors; 200,000 compounds, 2.3% hits; AID 1476;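 further: plate controls were enzyme without inhibitor for no effect and buffer without enzyme for full effect; nearly all actives have a fitted effect of over 40% in size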
# Target sequence (P25779 123-467 limits assumed): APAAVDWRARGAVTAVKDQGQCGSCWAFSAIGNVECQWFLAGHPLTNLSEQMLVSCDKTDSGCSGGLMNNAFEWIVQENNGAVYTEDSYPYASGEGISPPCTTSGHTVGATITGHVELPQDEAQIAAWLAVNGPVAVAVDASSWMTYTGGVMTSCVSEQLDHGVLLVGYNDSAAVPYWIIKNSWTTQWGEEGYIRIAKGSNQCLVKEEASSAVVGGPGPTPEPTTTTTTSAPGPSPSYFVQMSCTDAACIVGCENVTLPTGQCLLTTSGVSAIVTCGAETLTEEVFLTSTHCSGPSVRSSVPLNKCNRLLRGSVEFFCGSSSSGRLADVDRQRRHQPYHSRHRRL
#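 Detergent-free condition (0.00005% Triton X-100) in acetate buffer pH 5.5 with DTT. 1.5 nM enzyme and compound were pre-mixed 15 min, then 2 uM Z-FR-AMC substrate added; reaction progress from fluorescence change between first and third reads (60 s).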
# Cruzain Triton: cruzain (T. cruzi) inhibition with detergent. AID 1478. 200,000 compounds, 0.43% hits. purified cruzain, Z-FR-AMC fluorescence, 0.01% Triton. Potency, µM, without a hit: max response, negative = inhibition, usual class: inhibitors;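 further: plate controls were neutral wells for no effect and buffer without enzyme for full effect; nearly all actives have a fitted effect of over 40% in size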
#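 In this qHTS format, compounds are incubated with 1.5 nM cruzain for 15 min at room temperature before 2 uM Z-FR-AMC is added. Release of AMC is followed at 360/450 nm, and progress is taken as the 60 s fluorescence difference.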
# NS1 inh: influenza NS1 inhibition | 270,000 compounds, 0.4% hits | Potency, µM (titrated, usually from 46.1 µM), inactives show at the highest dose activity, positive = more growth; calls by dose curve; further: actives are rising curves; nearly all actives have a fitted effect of over 50% in size
#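 A cell-based growth assay was used: compounds that relieve NS1-induced slow growth of budding yeast raise OD600. Assay medium was yeast nitrogen base with ammonium sulphate and -URA supplement, pH 6.0, with 2% galactose.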
# Active calls of the source: *; ? = inconclusive; nt = no result given. This is one part of a sample in which hits are shown more often than they occur. Unless noted, the call rests on the fitted dose curve; in most records, active means well fitted curve in the direction sought with a large enough effect; inconclusive means small, poorly fitted or top-dose-only effect, or another doubt; inactive means no such curve, though single readings can be large; an effect the other way counts as inactive or inconclusive. Potency means the concentration at half of the fitted maximal effect.
SMILES,Cruzain inh noDet,Cruzain Triton,NS1 inh
O=S(=O)(c1cccc(Cl)c1)n1c(/C=C/c2ccccc2Cl)nc2ccccc21,7.9µM*,-10%,nt
CN(C)c1ccc(CC(=O)c2nc3ccccc3s2)cc1,20µM*,-4%,3%
COc1cccc(-c2cnc(NCc3ccccc3Cl)n2C)c1,1%,0%,nt
COc1ccc(S(=O)(=O)N2CCCCCC2)cc1C(=O)N(C)CC(=O)Nc1cc(C)ccc1C,nt,nt,13%
O=C(c1cc(C(F)(F)F)cc(C(F)(F)F)c1)N1CCC2(CC1)CN(c1ccccn1)C2,10%,-10%,nt
COc1cccc([C@@H]2Oc3ccc(Br)cc3C[C@H]2OC(=O)NCCc2ccc(OC)c(OC)c2)c1,-4%,-3%,nt
O=C(Nc1ccc2c(c1)OCCO2)c1ccc(Cl)cc1,nt,nt,-22%
COC(=O)C(C(=O)OC)C(Cc1cc(F)cc(F)c1F)NC=O (stereo not given),-8%,6%,nt
CCCCNC(=O)CCCn1c(=O)c2ccccc2n(CC(=O)Nc2ccccc2OCC)c1=O,-9%,0%,nt
CCOC(=O)/C=C/CCCC=O,-7%,-1%,nt
OCc1ccccc1N=c1ssnc1Cl,25µM*,-3%,-1%
Cc1ccc(-n2nc(C(=O)N(C)c3ccc(C)c(C)c3)c3c4ccccc4n(C)c3c2=O)cc1,-18%,-2%,nt
COc1cc(/C=N/N(c2ccccc2)c2ccccc2)ccc1O,nt,nt,-56%
C=CCc1ccccc1OCCSc1nc(-c2ccc(C(C)(C)C)cc2)nc2cc(=O)[nH]n12,4µM*,-3%,nt
CCNC(=S)N/N=C/c1cn(Cc2ccccc2F)c2ccccc12,?,-2%,?
Cc1c(Cc2ccccc2)c(=O)oc2c(C)c(OCC(=O)NCC3CCC(C(=O)O)CC3)ccc12 (stereo not given),nt,nt,-20%
Cc1ccc(N2C(=O)[C@@H]3[C@H](C2=O)[C@H]2C=CC=NN2[C@@H]3C(=O)Nc2ccc(Cl)cc2)cc1,-1%,-8%,12%
CCOc1ccc(CNC(=O)CN2N=C(c3ccccc3)CCC2=O)cc1OC,2%,1%,nt
CN(C)S(=O)(=O)c1ccc(C(=O)Nc2nnc(SCc3ccccc3)s2)cc1,3.2µM*,-3%,8%
O=C(NCCc1nc2ccccc2n1Cc1c(F)cccc1Cl)c1ccco1,-8%,?,nt
Cc1cc2oc(=O)cc(CSc3nnc(-c4cccs4)o3)c2cc1C(C)C,13µM*,-6%,?
COc1ccc(CNc2cc(-c3ccccc3CN(C)C)ncn2)c(OC)c1,5%,-1%,nt
COc1ccc(C2CC(c3cccc(Cl)c3)n3nc(N)nc3N2)cc1 (stereo not given),-2%,-2%,8%
Cn1c(CCNC(=O)c2ccccc2)nc2ccccc21,-16%,11µM*,9%
O=C(Cn1cc(SCc2ccc(F)cc2)c2ccccc21)N1CCCC1,8%,-10%,nt
SMILES,Cruzain inh noDet,Cruzain Triton,NS1 inh
CC(C)(C)N1C(=O)c2ccc(C(=O)Nc3ccc(C(=O)O)cc3)cc2C1=O,nt,nt,7%
Cc1ccc(NC(=O)C2CC(=O)N/C(=N/N=C/c3ccco3)S2)cc1C (stereo not given),13µM*,-3%,?
O=C(CSc1nc2c(sc3ccccc32)c(=O)n1-c1ccccc1)NCc1ccco1,?,-14%,?
CN(C)c1ccc(C(=S)N2CCCCCC2)cc1,6.3µM*,14µM*,3%
O=C(Nc1nc2ccc3ccccc3c2s1)c1ccc(N2CCCCC2)c([N+](=O)[O-])c1,6.3µM*,-5%,5%
CC1=C2C(=O)[C@@H]3[C@@H](CC=C4C[C@@H](O)CC[C@@]43C)[C@H]2CC[C@@]12O[C@H]1C[C@H](C)CN[C@H]1[C@@H]2C,-4%,-5%,-13%
Cc1ccc(N(C(=O)Cn2nnc(-c3ccc(C)o3)n2)C(C(=O)NC2CCCC2)c2ccco2)cc1 (stereo not given),25µM*,6%,-13%
COc1ccc(NC(=O)CCS(=O)(=O)c2ccc3c(c2)n(C)c(=O)c(=O)n3C)cc1Cl,5%,-3%,nt
COc1ccc(C2C3C(=O)N(Cc4ccccc4)C(=O)C3ON2c2ccccc2)c(OC)c1OC (stereo not given),13%,-1%,24%
COc1ccccc1C1C=C(c2ccc(Cl)cc2)Nc2nc(-c3ccc(Cl)cc3)nn21 (stereo not given),14%,-5%,nt
Cc1cc(C)nc(/N=C(/NC(=O)Nc2ccc(Cl)c(Cl)c2)Nc2ccccc2)n1,?,-2%,-2%
O=C(NCCCN1CCOCC1)c1ccc(Cl)cc1Cl,nt,nt,4%
CCOC(=O)c1c(NC(=O)C2c3ccccc3Oc3ccccc32)sc2c1CCC(CC)C2 (stereo not given),14%,-1%,nt
O=C(COc1cc(Cl)c(Cl)cc1Cl)NC(=O)Nc1ccc2c(c1)OCCO2,20µM*,-2%,10%
Cc1ccc(NS(=O)(=O)c2cc([N+](=O)[O-])ccc2NNC(=S)Nc2cccc(Cl)c2)c(C)c1,-22%,20µM*,?
CC1=CC(=O)CC(C)(C)[C@]1(O)/C=C\C(C)=C\C(=O)O,4%,6%,-3%
Cc1cccc(N2C(=O)CS(=O)(=O)C23C(=O)N(Cc2c(F)cccc2Cl)c2ccccc23)c1 (stereo not given),3.2µM*,-4%,nt
COc1ccc(Oc2ncc3nc(-c4ccccc4)c(=O)n(Cc4cccs4)c3n2)cc1,25µM*,-1%,nt
CN(C)S(=O)(=O)c1ccc(C(=O)Nc2nnc(Cc3ccccc3)s2)cc1,-24%,3%,-24%
CCOC(=O)c1c(-c2ccccc2)oc2ccc(OCc3ccc(C)cc3)cc12,10%,-1%,nt
CC[C@H](C)[C@@H](NC(=O)O[C@@H]1Cc2cc(OC)ccc2O[C@H]1c1cccc(OC)c1)C(=O)OC,4%,-4%,nt
Cn1c(-c2cccc(OCc3ccccc3)c2)nc2c1c(=O)[nH]c(=O)n2Cc1ccccc1,7.9µM*,-1%,0%
O=C(Nc1cnn(Cc2ccc(F)cc2)c1)c1cc(-c2ccc(Br)cc2)on1,nt,nt,-10%
O=C1OC(c2ccc3c(c2)OCO3)N(C(=O)c2ccc(Cl)c(Cl)c2)c2ccccc21 (stereo not given),32µM*,-1%,-59%
O=C(NCc1cccc(F)c1)c1ccc(N2C(=O)Cn3c(cc4sccc43)C2=O)cc1,25µM*,-7%,?
SMILES,Cruzain inh noDet,Cruzain Triton,NS1 inh
CCOC(=O)C1=c2s/c(=C\c3cccnc3)c(=O)n2C(N)=C(C(=O)OC)C1c1cccnc1 (stereo not given),14%,-8%,7%
CC(C)c1c(C#N)c(N)nc(SCC(=O)c2cc3ccccc3oc2=O)c1C#N,-37%,1%,10%
O=C1CSC(c2cn(-c3ccccc3)nc2-c2cc3ccccc3oc2=O)N1Cc1ccco1 (stereo not given),?,28µM*,13%
CCOc1ccc(-c2nn(-c3ccccc3)cc2/C=C2\SC(=S)N(C3CCS(=O)(=O)C3)C2=O)cc1 (stereo not given),7.9µM*,-12%,12%
C#CCSc1nc(-c2ccccc2)cc(-c2ccccc2)c1C#N,-28%,-6%,nt
O=[N+]([O-])c1cccc(/C=N/n2cnnc2)c1O,-2%,-5%,-42%
COc1ccc(/C=C/C(=O)/C=C/c2ccc(OC)cc2OC)c(OC)c1,3.2µM*,6%,nt
